Assay results reported in PubChem BioAssay (NCI).
Compounds without any hit were thinned out: in the full panel of roughly 83,000, 20% have a hit.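 48-hour exposure, single concentration, 96-well plates; percent growth endpoint where 0 means no net growth. Active: below 10.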 The source made the active and inactive calls.

Columns and labels:
Assay in all cases: NCI-60 one-dose screen, 48 h (100 = growth as untreated, 0 = no growth, -100 = all killed)
Conditions in all cases: 10 µM unless noted
[1] = system: DU-145 prostate
[2] = system: K-562 leukemia
[3] = system: MALME-3M melanoma
[4] = system: MDA-MB-231 breast
[5] = system: RXF 393 renal
[6] = system: SF-268 CNS
[7] = system: SF-295 CNS
[8] = system: SF-539 CNS
[9] = system: UACC-257 melanoma
[10] = system: M14 melanoma
[11] = system: HCT-15 colon
[12] = system: HT29 colon
[13] = system: SNB-75 CNS
[14] = system: SNB-19 CNS
[15] = system: U251 CNS
[16] = system: PC-3 prostate
[17] = system: SK-MEL-5 melanoma
[18] = system: UACC-62 melanoma
[19] = system: LOX IMVI melanoma
[20] = system: SK-MEL-28 melanoma

Measured: growth

CCC(=O)Nc1ccc(-c2nc(-c3cccc(OC)c3)c(-c3ccnc(Br)c3)[nH]2)cc1
active: [5] -22.8%
inactive: [1] 70.6% | [2] 24.1% | [3] 69.4% | [4] 71.8% | [6] 75.8% | [7] 16.1% | [8] 51.1% | [9] 74.4% | [10] 63.1% | [11] 21.5% | [12] 54.7% | [13] 15.9% | [14] 67.8% | [15] 53.4% | [16] 39.4% | [17] 47.8% | [18] 48.8% | [19] 43.3% | [20] 66%

Oc1ccc(-c2nc3ccc4[nH]ncc4c3c3c2CCCC3)c2cccnc12
inactive: [1] 11.6% | [4] 18.8% | [12] 12.1% | [14] 13.7% | [20] 13.3%
active: [2] 7.23% | [3] -3.69% | [5] -9.52% | [6] 0.245% | [7] -4.23% | [8] -1.03% | [9] -20.4% | [10] 3.35% | [11] 4.75% | [13] -23.1% | [15] -4.46% | [16] 7.83% | [17] -4.91% | [18] -11.5% | [19] 3.42%

O=c1c2cc(F)cc(Cl)c2sc2c(NCCCNCCO)nc3ccccc3c12
inactive: [1] 77% | [2] 18.7% | [3] 99.8% | [4] 48.8% | [5] 80.3% | [6] 67.1% | [7] 104% | [8] 88.5% | [9] 109% | [10] 62.3% | [11] 77.3% | [13] 74.6% | [14] 88.1% | [15] 75.8% | [16] 82.7% | [17] 98.9% | [18] 99.9% | [19] 66% | [20] 108%
active: [12] 3.35%

COc1ccc([C@H]2c3cc(OC)c(OC)cc3C=C(C=O)C2CO)cc1OC (stereo not given in full)
inactive: [1] 61.9% | [2] 20.1% | [3] 68.2% | [4] 70.2% | [6] 60.5% | [7] 12.7% | [8] 38% | [9] 39.7% | [10] 35.7% | [11] 43.1% | [12] 19% | [13] 15.8% | [14] 50.9% | [15] 36.2% | [16] 29% | [17] 24.6% | [18] 33.9% | [19] 46.3% | [20] 55.3%
active: [5] -9.23%

Cc1ccc(-c2nc(N3CCN(C(=O)Nc4ccc(Cl)c(C(F)(F)F)c4)CC3)c3ccccc3n2)cc1
inactive: [1] 86.6% | [2] 44.9% | [3] 105% | [4] 61.3% | [5] 68% | [6] 58.1% | [7] 78.2% | [8] 87% | [9] 90.1% | [10] 73.8% | [11] 70.3% | [12] 75.2% | [13] 66.2% | [14] 86% | [15] 79.6% | [16] 49.6% | [17] 84.3% | [18] 70% | [19] 65.4% | [20] 89.2%

CCOC(=O)C1=C(N)Oc2c(sc3c(C)cccc23)C1c1ccc(OC)cc1 (stereo not given)
active: [13] -3.57%
inactive: [1] 50.5% | [2] 10.5% | [3] 43.9% | [4] 46.3% | [5] 29.8% | [6] 51% | [7] 19.4% | [8] 15.4% | [9] 46.8% | [10] 21.7% | [11] 21.7% | [12] 84.7% | [14] 28.8% | [15] 26.6% | [16] 28.7% | [17] 52.5% | [18] 17% | [19] 32.3% | [20] 46.5%

CCc1cccc2c1S/C(=C/c1ccc(Cl)cc1)C2=O
inactive: [1] 107% | [2] 80.1% | [3] 87.5% | [4] 87.6% | [5] 105% | [6] 93% | [7] 96.7% | [8] 89.1% | [9] 105% | [10] 99.1% | [11] 92.5% | [12] 105% | [13] 73.3% | [14] 95.1% | [15] 99.2% | [16] 88.6% | [17] 99.4% | [18] 88.6% | [19] 93.8% | [20] 110%

CC(C)OC(=O)Nc1ccc(-c2nc(-c3cccc(OCCN4CCOCC4)c3)c(-c3ccnc(Br)c3)[nH]2)cc1
active: [2] 0.869% | [3] -5.36% | [5] -42.9% | [7] -65.2% | [8] -0.0542% | [11] 4.55% | [12] 1.53% | [13] -19.3% | [19] 3.35% | [20] 0.701%
inactive: [1] 63.8% | [4] 39.3% | [6] 52.2% | [9] 33.5% | [10] 30.5% | [14] 22.5% | [15] 17.3% | [16] 19.7% | [17] 21.7% | [18] 15.1%

CCOc1cccc(NC2=C(Br)C(=O)C(C)=C(C)C2=O)c1
active: [2] 0.431%
inactive: [1] 104% | [3] 91.4% | [4] 34.3% | [5] 113% | [6] 94.1% | [7] 101% | [8] 94.9% | [9] 68% | [10] 87.1% | [11] 98.6% | [12] 107% | [13] 56.3% | [14] 94% | [15] 97.3% | [16] 73.8% | [17] 89% | [18] 81.5% | [19] 26% | [20] 104%

COc1cc2cc(Oc3ccc(NC(=O)Nc4ccc(Cl)c(Cl)c4)cc3)c(C)nc2cc1OCCN1CCOCC1
inactive: [1] 99.6% | [2] 39.2% | [3] 92.2% | [4] 97.1% | [5] 84% | [6] 94.3% | [7] 80.1% | [8] 93.6% | [9] 74.3% | [10] 101% | [11] 88.9% | [12] 90.1% | [13] 92.9% | [14] 90.5% | [15] 96.6% | [16] 76.7% | [17] 50.8% | [18] 77.8% | [19] 93.5% | [20] 101%

c1ccc2c(c1)Nc1ccncc1S2
active: [5] 4.28%
inactive: [1] 118% | [2] 112% | [3] 111% | [4] 87.8% | [6] 99.3% | [7] 101% | [8] 84.4% | [9] 108% | [10] 95.1% | [11] 99.7% | [12] 90.5% | [13] 86.3% | [14] 107% | [15] 102% | [16] 91.2% | [17] 93.3% | [18] 96.8% | [19] 85.8% | [20] 128%

COc1ccc(-c2nc3sc(-c4ccccc4)cn3n2)cc1
inactive: [1] 83.5% | [2] 23.8% | [3] 67.6% | [4] 47% | [5] 75.3% | [6] 71.8% | [7] 61.8% | [8] 75.2% | [9] 71.8% | [10] 28.4% | [11] 30.4% | [12] 29.6% | [13] 65.2% | [14] 65.9% | [15] 78.8% | [16] 66.5% | [17] 34.4% | [18] 57.2% | [19] 54.4% | [20] 67.6%

CCOC(=O)Nc1ccc(C(=O)/C=C/c2ccccc2)cc1
inactive: [1] 86.4% | [2] 24.2% | [3] 103% | [4] 95.9% | [5] 36.8% | [6] 93.8% | [7] 106% | [8] 67.9% | [9] 115% | [10] 79.2% | [11] 85.7% | [12] 37.4% | [13] 116% | [14] 81.4% | [15] 73.6% | [16] 88.6% | [17] 92.2% | [18] 81.5% | [19] 70.5% | [20] 101%

NS(=O)(=O)c1ccc(-n2nc(-c3ccc(Cl)cc3)c3ccccc3c2=O)cc1
inactive: [1] 111% | [2] 84.2% | [3] 182% | [4] 87.9% | [5] 98.8% | [6] 98.1% | [7] 97.3% | [8] 89.4% | [9] 116% | [10] 103% | [11] 94.5% | [12] 97.1% | [13] 79.2% | [14] 85.6% | [15] 103% | [16] 75.3% | [17] 90.3% | [18] 89.2% | [19] 83.6% | [20] 117%

CC1CN(C2CCCCC2)C(=S)N(c2ccccc2)C1=O (stereo not given)
inactive: [1] 115% | [2] 117% | [3] 119% | [4] 115% | [5] 123% | [6] 102% | [7] 103% | [8] 103% | [9] 109% | [10] 108% | [11] 103% | [12] 111% | [13] 92.1% | [14] 101% | [15] 105% | [16] 90.1% | [17] 104% | [18] 105% | [19] 105% | [20] 114%
